Source: PubChem BioAssay AID1159580 (chemical genetic matrix, 2015)
Values joined by “and” are separate entries in the source; they are usually repeats but may differ in a detail not shown here. Equal entries are not always repeated. In all, about 5,500 compounds went through this assay and about 2,000 (36%) were called active. Not shown: some 18% with an inconclusive outcome. Cut-off read from the data, not from the text of the source: active = normalized growth mostly below about 0.91 (no sharp cut-off); inconclusive = no clear call, values can overlap the other calls; inactive = mostly above about 0.92. This is one part of the list.

Assay: chemical genetic growth profiling, strain panel (AID 1159580);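 note: tested at 20 µM; growth read once vehicle control cultures reached saturation at 30 °C; 1 = growth at the plate median or of vehicle wells; lower values mean less growth of the strain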
Conditions: S. cerevisiae deletion strains, growth OD

Measured: normalized growth

O=C(Cn1ccnc1[N+](=O)[O-])NCCO
inactive: locus YAL013W, strain DEP1, active compounds read low 0.996 | locus YAL021C, strain ccr4, active compounds read low 1.02 | locus YAL026C, strain drs2, active compounds read low 1.02 | locus YAL030W, strain snc1, active compounds read low 1.01 | locus YBL061C, strain skt5, active compounds read low 1.03 | locus YBR009C, strain hhf1, active compounds read low 1.02 | locus YBR021W, strain FUR4, active compounds read low 1.03 | locus YBR023C, strain chs3, active compounds read low 1.02 | locus YBR171W, strain sec66, active compounds read low 1.04 | locus YBR229C, strain ROT2, active compounds read low 1.01 | locus YBR231C, strain swc5, active compounds read low 1 | locus YBR279W, strain paf1, active compounds read low 1 | locus YCL011C, strain gbp2, active compounds read low 1.01 | locus YCL016C, strain dcc1, active compounds read low 1.02 | locus YCL029C, strain bik1, active compounds read low 1.02 | locus YCL061C, strain MRC1, active compounds read low 1.01 | locus YCL069W, strain vba3, active compounds read low 1.01 | locus YCR088W, strain abp1, active compounds read low 1.01 | locus YDL005C, strain med2, active compounds read low 1.02 | locus YDL035C, strain GPR1, active compounds read low 1.02 | locus YDL040C, strain nat1, active compounds read low 1.01 | locus YDL074C, strain BRE1, active compounds read low 0.99 | locus YDL101C, strain DUN1, active compounds read low 1 | locus YDL134C, strain PPH21, active compounds read low 0.996 | locus YDL185W, strain tfp1, active compounds read low 0.999 | locus YDL192W, strain arf1, active compounds read low 1.01 | locus YDR001C, strain nth1, active compounds read low 1.01 | locus YDR069C, strain doa4, active compounds read low 1.02 | locus YDR101C, strain arx1, active compounds read low 1.01 | locus YDR137W, strain rgp1, active compounds read low 1.05 | locus YDR150W, strain NUM1, active compounds read low 0.998 | locus YDR159W, strain sac3, active compounds read low 1.02 | locus YDR162C, strain NBP2, active compounds read low 0.985 | locus YDR195W, strain ref2 1.02 | locus YDR297W, strain sur2, active compounds read low 1.01 | locus YDR318W, strain mcm21, active compounds read low 1.03 | locus YDR334W, strain swr1, active compounds read low 1.01 | locus YDR335W, strain msn5, active compounds read low 1.01 | locus YDR388W, active compounds read low 1.01 | locus YDR392W, strain spt3, active compounds read low 1.03 | locus YDR502C, strain sam2, active compounds read low 0.988 | locus YEL003W, strain gim4, active compounds read low 1 | locus YEL037C, strain rad23, active compounds read low 1.02 | locus YEL061C, strain CIN8 (second series), active compounds read low 1.01 | locus YEL061C, strain CIN8, active compounds read low 1 | locus YER015W, strain faa2, active compounds read low 1 | locus YER016W, strain bim1, active compounds read low 1.01 | locus YER110C, active compounds read low 1 | locus YER111C, strain swi4, active compounds read low 1.02 | locus YER155C, strain BEM2 (second series), active compounds read low 1.01 | locus YER155C, strain BEM2, active compounds read low 1 | locus YER167W, strain BCK2, active compounds read low 1.03 | locus YFR010W, strain ubp6, active compounds read low 1.02 | locus YGL078C, strain dbp3, active compounds read low 0.983 | locus YGL086W, strain mad1, active compounds read low 1.03 | locus YGL167C, strain pmr1, active compounds read low 1.02 | locus YGL173C, strain kem1, active compounds read low 1.01 | locus YGL227W, strain vid30, active compounds read low 1.01 | locus YGL240W, strain doc1, active compounds read low 1.02 | locus YGL248W, strain PDE1, active compounds read low 0.999 | locus YGL253W, strain hxk2, active compounds read low 0.982 | locus YGR078C, strain PAC10, active compounds read low 0.995 | locus YGR135W, strain pre9, active compounds read low 0.988 | locus YGR229C, strain SMI1, active compounds read low 0.999 | locus YGR252W, strain gcn5, active compounds read low 1.09 | locus YHR013C, strain ard1, active compounds read low 1.04 | locus YHR027C, strain rpn1, active compounds read low 1.01 | locus YHR030C, strain SLT2, active compounds read low 1.01 and 0.984 | locus YHR079C, strain IRE1 (second series), active compounds read low 1.01 | locus YHR079C, strain IRE1, active compounds read low 0.998 | locus YHR094C, strain hxt1, active compounds read low 1.01 | locus YHR129C, strain ARP1, active compounds read low 1.01 | locus YHR142W, strain chs7, active compounds read low 1.02 | locus YHR200W, strain rpn10, active compounds read low 1.01 | locus YIL066C, strain RNR3, active compounds read low 1.01 | locus YIL073C, strain SPO22, active compounds read low 1.04 | locus YIL125W, strain kgd1, active compounds read low 0.997 | locus YIR030C, strain dcg1, active compounds read low 1.01 | locus YJL092W, strain hpr5, active compounds read low 1.02 | locus YJL095W, strain BCK1 (second series), active compounds read low 1.01 | locus YJL095W, strain BCK1, active compounds read low 1.01 and 0.995 | locus YJL115W, strain asf1, active compounds read low 1.01 | locus YJL129C, strain trk1, active compounds read low 1.02 | locus YJL134W, strain LCB3, active compounds read low 1.01 | locus YJL154C, strain vps35, active compounds read low 1.02 | locus YJL166W, strain qcr8, active compounds read low 1.01 | locus YJL168C, strain set2, active compounds read low 1.01 | locus YJL187C, strain SWE1 (second series), active compounds read low 0.999 | locus YJL187C, strain SWE1, active compounds read low 1.01 | locus YJR043C, strain POL32, active compounds read low 1.04 | locus YJR066W, strain TOR1, active compounds read low 0.972
